Rows were chosen to be rich in hits. Some 6% of all compounds tested hit in one or more screens of this group.
D1 ag – activates the human D1 dopamine receptor. P21728. HEK293 T-REx D1 cells, calcium flux, agonist mode. activation, % at 2 µM. 360,000 tested, 1% active. AID 504660; in the data active means activation above about 30%; further: 0% is about no effect
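Inducible HEK293 T-REx D1 cells, force-coupled to calcium signalling, were plated at 4000 cells/well with tetracycline and held overnight at 30 C. After no-wash calcium dye loading, compound-evoked calcium rise over 180 s flagged agonists.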
DRD3 agonist – D3 dopamine receptor (human) agonism. AID 652048. max activation, %. 410,000 tested, 0.58% active. D3R DiscoveRx beta-arrestin cells, luminescence, 90 min. P35462; in the data active means max activation above about 30%; further: 0% is about no effect
Target sequence (P35462 whole entry, looked up): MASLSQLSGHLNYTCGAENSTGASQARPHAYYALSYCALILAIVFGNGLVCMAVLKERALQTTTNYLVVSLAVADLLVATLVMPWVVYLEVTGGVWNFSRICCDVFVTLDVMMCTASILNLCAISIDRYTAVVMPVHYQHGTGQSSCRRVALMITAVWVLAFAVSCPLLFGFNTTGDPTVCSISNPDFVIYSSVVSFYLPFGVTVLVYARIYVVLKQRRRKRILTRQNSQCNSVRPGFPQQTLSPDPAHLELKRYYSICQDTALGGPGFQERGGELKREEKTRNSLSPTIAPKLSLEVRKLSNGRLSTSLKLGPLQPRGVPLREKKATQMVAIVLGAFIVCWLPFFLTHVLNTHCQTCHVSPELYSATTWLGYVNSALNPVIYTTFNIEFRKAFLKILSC
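Cells at 1500/well, incubated overnight, then treated with pinned compounds (dopamine as control) for 90 min at 37 degrees C. DiscoveRx reagent added for 30 - 60 minutes at room temperature; luminescence read.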
D1 antagonist – blocks dopamine activation of the human D1 receptor. P21728. HEK293 TREx D1 cells, calcium flux, dopamine EC80; active compounds read low. activity change, negative = inhibition, % at 10 µM. 360,000 tested, 3.2% active. AID 504652; in the data active means activity change below about -30%; further: on the % scale 0 is the no-effect control and ±100 the full control effect
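Using tetracycline-induced force-coupled D1 Hek293 cells and a calcium dye, signals were followed for 180 s after compound, then for 180 s after EC80 dopamine, to detect inhibitors.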
DRD3 antagonist – D3 dopamine receptor (human) antagonism. P35462. D3R cells, DiscoveRx beta-arrestin luminescence, antagonist mode; active compounds read low. max response, negative = inhibition, %. 360,000 tested, 2.5% active; in the data active means max response below about -50%; further: on the % scale 0 is the no-effect control and ±100 the full control effect
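Cells plated overnight at 1500 cells/well, then exposed to library compounds with dopamine controls for 90 minutes at 37 degrees C. DiscoveRx reagent added for 30–60 minutes at room temperature; luminescence read, quantitative HTS format.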
D1 potentiator – human D1 dopamine receptor positive modulation. P21728. HEK293 TREx D1 cells, calcium flux, dopamine EC20 potentiation. potentiation, % at 10 µM. 360,000 tested, 0.036% active; in the data active means potentiation above about 30%; further: 0% is about no effect
An asterisk follows results filed as active; ? = inconclusive; . = not tested or not shown.

SMILES | D1 ag | DRD3 agonist | D1 antagonist | DRD3 antagonist | D1 potentiator
N#C/C(=C\c1coc2ccc(O)cc2c1=O)C(=O)Nc1nc2ccccc2s1 | 227* | 6 | -52* | -1 | 2
COc1ccc(C(=O)NCc2ccc(Cl)c(Cl)c2)cc1OC | 2 | -4 | 6 | -2 | -3
CCOC(=O)c1cc(OC(=O)c2ccccc2F)n(-c2ccccc2)n1 | 1 | 7 | 0 | . | 0
CCOC(=O)SC1=N/C(=C\c2ccc(N(C)C)cc2)C(=O)S1 | 33* | -45 | -8 | -54* | -3
Cc1ccc(N(CC(=O)NC(C)(C)C)C(=O)CS(=O)CC(=O)Nc2ccc(F)cc2)cc1 (centres undefined) | 1 | -11 | 2 | -10 | 0
COc1ccc(-n2c(NCCN(C)C)nc3sc4c(c3c2=O)CCCCC4)cc1 | 56* | -7 | 2 | -22 | -4
O=C(NCc1ccccc1Cl)c1nnc(Cc2cccc(F)c2)o1 | 12 | -11 | 11 | . | 1
COc1ccccc1NC(=O)C/C(C)=N/NC(=O)c1ccccn1 | 0 | 17 | -38* | 4 | -2
CC(=O)Nc1ccc(S(=O)(=O)N2CCC(c3ccncc3)CC2)cc1 | 9 | -1 | -37* | . | 0
Cc1ccccc1-c1cc2nc(C)c(C)c(=O)n2[nH]1 | 4 | 2 | -33* | ? | -4
CCOC(=O)c1oc2ccccc2c1NC(=O)c1ccccc1OC | 4 | 50* | 58 | 39 | 14
CC(=O)Nc1cccc(-c2nc3ccccc3o2)c1 | 4 | 1 | 25 | 9 | 2
CCOC(=O)[C@]12CCC=C1N(Cc1ccccc1)C(=O)[C@H](CC(=O)NCC13CC4CC(CC(C4)C1)C3)C2 | . | -10 | . | -53* | .
COc1ccc(C(=O)/C=C/c2cn(CC(O)CN3CCCCCC3)c3ccccc23)cc1OC (centres undefined) | 15 | -26 | 4 | . | -2
CCOC(=O)c1c(S(=O)(=O)N2CCC(C(=O)N3CCN(c4cccc(C)c4C)CC3)CC2)c(C)n(C)c1C | 3 | 7 | 2 | . | -1
CCOC(=O)Cn1cccc1-c1nc(-c2ccc(OC)cc2)c(-c2ccc(OC)cc2)s1 | . | 1 | . | . | .
Cc1ccc(Nc2cc(C)c(C#N)c3nc4ccccc4n23)c(C)c1 | -1 | 1 | -38* | . | -9
Cc1ccc(NS(=O)(=O)c2cc(C(=O)Nc3cccc(N(C)S(C)(=O)=O)c3)ccc2C)c(C)c1 | 4 | 43* | 16 | 59 | -4
CC(=O)c1ccc(OC(=O)C2c3ccccc3Oc3ccccc32)cc1 | 6 | -1 | -4 | -27 | 4
CC1(C)Cc2c(sc(NC(=O)c3ccc(C(=O)c4ccccc4)cc3)c2C#N)C(C)(C)N1 | 14 | -19 | -3 | -57* | -2
Cc1ccc(P(=O)(c2ccc(C)cc2)[C@@H](NC(c2ccccc2)c2ccccc2)c2ccccc2)cc1 | . | -17 | . | -109* | .
O=C(COc1ccc(Cl)cc1Cl)Nc1cccc(-c2ccc(N3CCOCC3)nn2)c1 | 7 | -13 | -1 | -17 | 6
CCOc1ccc(CNCc2c(C(=O)O)n(Cc3ccc(OC)cc3)c3ccccc23)cc1 | 3 | -7 | 2 | . | 0
Nc1ccccc1Sc1ccc(C(=O)c2ccccc2C(=O)O)cc1[N+](=O)[O-] | 2 | 4 | 0 | -16 | 1
O=C(CCCN1CCN(c2ccccc2)CC1)c1ccc(F)cc1 | . | 2 | . | -102* | .
SMILES | D1 ag | DRD3 agonist | D1 antagonist | DRD3 antagonist | D1 potentiator
Cc1ccsc1/C=N/N=C/c1sccc1C | 6 | 2 | 7 | 0 | 14
O=C(NNC1=Nc2ccccc2SC1)c1cccc([N+](=O)[O-])c1 | 2 | -12 | 1 | -61* | -3
Cc1ccc(Cn2ncc3c4sc(C)cc4n(C)c3c2=O)cc1 | 1 | . | -9 | . | -7
Nc1nonc1C(=O)NCCNCc1cc(Br)ccc1OCc1ccc(F)cc1 | 15 | -8 | -37* | -26 | -3
COc1ccc(C2=C(C(C)=O)Sc3nnc(-c4ccc(Cl)cc4)n3N2C(C)=O)cc1OC | 0 | 1 | . | . | 6
COc1ccc(C(C(=O)NC2CCCC2)N(Cc2ccco2)C(=O)c2snc(C(N)=O)c2N)cc1OC (centres undefined) | 4 | 4 | -33* | 18 | -4

High-throughput results from PubChem.
